Measurements published in PubChem BioAssay (NCI).
This is part of a sample that, as a whole, favours compounds with a hit. Of some 83,000 tested, about 20% had one in any assay.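 Cell lines were cultured in 96-well plates, exposed to a single compound concentration, and assessed for percent growth 48 hours later.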 The source made the active and inactive calls. The calls were made as follows: active = growth percent below 10; inactive = the rest.

Assays:
Assay in all cases: NCI-60 one-dose screen, 48 h (100 = growth as untreated, 0 = no growth, -100 = all killed)
HCT-15 colon = conditions: 10 µM unless noted
HT29 colon = conditions: 10 µM unless noted
SNB-19 CNS = conditions: 10 µM unless noted
U251 CNS = conditions: 10 µM unless noted
PC-3 prostate = conditions: 10 µM unless noted
SK-MEL-5 melanoma = conditions: 10 µM unless noted
UACC-62 melanoma = conditions: 10 µM unless noted
LOX IMVI melanoma = conditions: 10 µM
SK-MEL-28 melanoma = conditions: 10 µM unless noted

Measured: growth

COc1ccc2c(c1)c(-c1cc3nc(-c4cn(C)c5ncc(Br)cc45)cc(N)n3n1)cn2C
active: HCT-15 colon -48% | HT29 colon -88.5% | SNB-19 CNS -16.9% | U251 CNS -57.3% | PC-3 prostate -19.5% | SK-MEL-5 melanoma -88.1% | UACC-62 melanoma -82.2% | LOX IMVI melanoma -100% | SK-MEL-28 melanoma -92.8%

C#CCOc1ccc(/C=N/Nc2nc(-c3cc4cc(OC)ccc4oc3=O)cs2)cc1OC
inactive: HCT-15 colon 60.5% | HT29 colon 29.2% | SNB-19 CNS 75.3% | U251 CNS 38.5% | PC-3 prostate 20.8% | SK-MEL-5 melanoma 39.2% | UACC-62 melanoma 54.4% | LOX IMVI melanoma 22.8% | SK-MEL-28 melanoma 18.9%

Cn1cc(-c2cc(N)n3nc(-c4cn(C)c5ncccc45)cc3n2)c2cccnc21
inactive: SNB-19 CNS 101% | PC-3 prostate 79.7% | SK-MEL-5 melanoma 68.4% | UACC-62 melanoma 102% | SK-MEL-28 melanoma 106%
active: HCT-15 colon -91.7% | HT29 colon -66.7% | U251 CNS -46.1% | LOX IMVI melanoma -100%

COc1ccc(-c2ccc(SCC(=O)Nc3ccc(S(N)(=O)=O)cc3Br)nn2)cc1
inactive: HCT-15 colon 84.5% | HT29 colon 95.7% | SNB-19 CNS 23.4% | U251 CNS 52.4% | PC-3 prostate 73.5% | SK-MEL-5 melanoma 94.3% | UACC-62 melanoma 83.2% | LOX IMVI melanoma 98.8% | SK-MEL-28 melanoma 99.2%

Cn1cc(-c2cc3nc(-c4cn(C)c5ncc(Br)cc45)cc(N)n3n2)c2ccccc21
active: HCT-15 colon -23.3% | HT29 colon -86.1% | SNB-19 CNS -27% | U251 CNS -68.8% | PC-3 prostate -15.5% | SK-MEL-5 melanoma -94% | UACC-62 melanoma -83.2% | LOX IMVI melanoma -100% | SK-MEL-28 melanoma -91.6%

C=C1CCC2C3(C)COC(c4ccccc4)OC3CCC2(C)C1CC(Sc1ccccc1)C1=CCOC1=O (stereo not drawn)
inactive: HT29 colon 13.8% | SNB-19 CNS 85.5% | U251 CNS 17.5% | PC-3 prostate 29.3% | SK-MEL-5 melanoma 55.2% | UACC-62 melanoma 39.5% | SK-MEL-28 melanoma 82.5%
active: HCT-15 colon 5.46% | LOX IMVI melanoma -98%

COc1ccc2c(c1)c(-c1cc3nc(-c4cn(C)c5ncccc45)cc(N)n3n1)cn2C
active: HCT-15 colon -57.7% | HT29 colon -95.5% | U251 CNS -67% | PC-3 prostate -1.31% | SK-MEL-5 melanoma -100% | UACC-62 melanoma -89.8% | LOX IMVI melanoma -100% | SK-MEL-28 melanoma -97.2%
inactive: SNB-19 CNS 22.3%

CC12CC[C@@H]3[C@]4(C)COC(c5c(F)cccc5F)O[C@@H]4CC[C@@]3(C)[C@@H]1CC(C1=CCOC1=O)O2 (stereo partly drawn)
inactive: HCT-15 colon 80.4% | HT29 colon 76.5% | SNB-19 CNS 63.2% | U251 CNS 80% | PC-3 prostate 56.4% | SK-MEL-5 melanoma 47.4% | UACC-62 melanoma 50.4% | LOX IMVI melanoma 73.1% | SK-MEL-28 melanoma 88.8%

COc1c(F)ccc(C(=O)Nc2ccc3nc(NC(=O)C4CCCN(S(=O)(=O)c5ccc(Cl)cc5)C4)sc3c2)c1F (stereo not drawn)
inactive: HCT-15 colon 72.8% | HT29 colon 72.1% | SNB-19 CNS 82.5% | U251 CNS 70.3% | PC-3 prostate 55.9% | SK-MEL-5 melanoma 72.3% | UACC-62 melanoma 67.1% | LOX IMVI melanoma 76% | SK-MEL-28 melanoma 89.4%

COc1cc(/C=C2\C(=N)N=C(SCc3nc4ccccc4[nH]3)NC2=O)ccc1O
inactive: HCT-15 colon 96.3% | HT29 colon 110% | SNB-19 CNS 104% | U251 CNS 105% | PC-3 prostate 94.2% | SK-MEL-5 melanoma 98.5% | UACC-62 melanoma 89% | LOX IMVI melanoma 88% | SK-MEL-28 melanoma 110%

C=C1CC[C@@H]2[C@]3(C)COC(c4cn[nH]c4-c4cccc(Br)c4)O[C@@H]3CC[C@@]2(C)[C@@H]1C/C=C1/C(=O)OCC1O (stereo partly drawn)
active: HCT-15 colon -67.5% | HT29 colon 1.52% | SNB-19 CNS -87.9% | U251 CNS -90.9% | PC-3 prostate -47.9% | SK-MEL-5 melanoma -99.6% | UACC-62 melanoma -83.2% | LOX IMVI melanoma -100% | SK-MEL-28 melanoma -76.7%

Cn1cc(-c2cc3nc(-c4cn(C)c5ncccc45)cc(N)n3n2)c2cc(Cl)ccc21
active: HCT-15 colon -64.5% | HT29 colon -55.6% | SNB-19 CNS -88.1% | U251 CNS -79.7% | PC-3 prostate -82.1% | SK-MEL-5 melanoma -99.4% | UACC-62 melanoma -99.6% | LOX IMVI melanoma -100% | SK-MEL-28 melanoma -99.9%

CC12CC[C@@H]3[C@]4(C)COC(c5cn[nH]c5-c5ccc(Br)cc5)O[C@@H]4CC[C@@]3(C)[C@@H]1CC(C1=CCOC1=O)O2 (stereo partly drawn)
inactive: HCT-15 colon 42.2% | HT29 colon 47.6% | SNB-19 CNS 59.4% | U251 CNS 53% | PC-3 prostate 24.2% | SK-MEL-5 melanoma 32.4% | UACC-62 melanoma 41.5% | LOX IMVI melanoma 22.1% | SK-MEL-28 melanoma 47.1%

C=C1CCC2C3(C)COC(c4cccs4)OC3CCC2(C)C1CC(Sc1ccccc1)C1=CCOC1=O (stereo not drawn)
inactive: HCT-15 colon 44.3% | HT29 colon 69.4% | SNB-19 CNS 95.4% | U251 CNS 69.1% | PC-3 prostate 53.5% | SK-MEL-5 melanoma 89.2% | UACC-62 melanoma 71.7% | SK-MEL-28 melanoma 99.4%
active: LOX IMVI melanoma -77.9%

COc1c(F)ccc(C(=O)Nc2ccc3nc(NC(=O)C4CCCN(S(=O)(=O)c5ccc(Br)s5)C4)sc3c2)c1F (stereo not drawn)
inactive: HCT-15 colon 63% | HT29 colon 75.5% | SNB-19 CNS 90.1% | U251 CNS 68% | PC-3 prostate 56.1% | SK-MEL-5 melanoma 81.5% | UACC-62 melanoma 75.6% | LOX IMVI melanoma 79.3% | SK-MEL-28 melanoma 94.6%

Cc1ccc(Cc2cnc(NC(=O)c3ccc(/C=C4\SC(=S)N(C)C4=O)cc3)s2)cc1
inactive: HCT-15 colon 18.7% | HT29 colon 23.8% | SNB-19 CNS 53.8% | U251 CNS 62.3% | PC-3 prostate 37.3% | SK-MEL-5 melanoma 19.4% | UACC-62 melanoma 25.1% | LOX IMVI melanoma 34.3% | SK-MEL-28 melanoma 42.1%

Cn1cc(-c2cc(N)n3nc(-c4cn(C)c5ncc(Br)cc45)cc3n2)c2cc(Br)cnc21
active: HCT-15 colon -76.6% | HT29 colon -85% | U251 CNS -62.1% | PC-3 prostate 1.06% | UACC-62 melanoma -82.3% | LOX IMVI melanoma -100% | SK-MEL-28 melanoma -49.9%
inactive: SNB-19 CNS 10% | SK-MEL-5 melanoma 34.8%

O=C1CC(Sc2n[nH]c(-c3ccncc3)n2)C(=O)N1c1ccc(Br)cc1 (stereo not drawn)
inactive: HCT-15 colon 102% | HT29 colon 112% | SNB-19 CNS 96.1% | U251 CNS 107% | PC-3 prostate 118% | SK-MEL-5 melanoma 115% | UACC-62 melanoma 96.9% | LOX IMVI melanoma 100% | SK-MEL-28 melanoma 108%

Cn1cc(-c2cc(N)n3nc(-c4c[nH]c5ccccc45)cc3n2)c2cc(Br)cnc21
active: HCT-15 colon -58.5% | HT29 colon -80.7% | SNB-19 CNS -39.6% | U251 CNS -79.7% | PC-3 prostate -43.3% | SK-MEL-5 melanoma -94.2% | UACC-62 melanoma -95% | LOX IMVI melanoma -94.1% | SK-MEL-28 melanoma -96.2%

Cc1ccccc1[C@H]1C(C(=O)c2ccc(Cl)cc2)C2(N[C@@H]1c1ccccc1)C(=O)Nc1ccccc12 (stereo partly drawn)
inactive: SNB-19 CNS 16.2%
active: HCT-15 colon -14% | HT29 colon -88.7% | U251 CNS -58.1% | PC-3 prostate -22.6% | SK-MEL-5 melanoma -72.2% | UACC-62 melanoma -83.5% | LOX IMVI melanoma -100% | SK-MEL-28 melanoma -34.3%

CC(=O)c1cccc(NC(=O)CCC(=O)NS(=O)(=O)c2ccc(C)cc2)c1
inactive: HCT-15 colon 107% | HT29 colon 106% | SNB-19 CNS 98.5% | U251 CNS 104% | PC-3 prostate 105% | SK-MEL-5 melanoma 109% | UACC-62 melanoma 102% | LOX IMVI melanoma 104% | SK-MEL-28 melanoma 108%

CCOC(=O)c1ccc(Nc2nc(NN)nc(-c3ccc(OC)cc3)c2C#N)cc1
inactive: HCT-15 colon 106% | HT29 colon 115% | SNB-19 CNS 92.2% | U251 CNS 106% | PC-3 prostate 85.2% | SK-MEL-5 melanoma 90.1% | UACC-62 melanoma 93.4% | LOX IMVI melanoma 114% | SK-MEL-28 melanoma 113%

N/C(=N\N=C\c1ccc([N+](=O)[O-])cc1)c1c(N)nc(=S)[nH]c1-c1ccc(Cl)cc1Cl
inactive: HCT-15 colon 103% | HT29 colon 116% | SNB-19 CNS 74.9% | U251 CNS 67% | PC-3 prostate 96.8% | SK-MEL-5 melanoma 104% | UACC-62 melanoma 84.7% | LOX IMVI melanoma 96.5% | SK-MEL-28 melanoma 113%

Cc1ccccc1[C@H]1C(C(=O)c2ccc(Cl)cc2)C2(N[C@@H]1c1ccccc1)C(=O)Nc1ccc(Cl)cc12 (stereo partly drawn)
inactive: SNB-19 CNS 17.4%
active: HCT-15 colon -69.1% | HT29 colon -88.5% | U251 CNS -82.9% | PC-3 prostate -26.9% | SK-MEL-5 melanoma 0.559% | UACC-62 melanoma -55.5% | LOX IMVI melanoma -100% | SK-MEL-28 melanoma -23.4%

Cn1cc(-c2cc(N)n3nc(-c4c[nH]c5ccccc45)cc3n2)c2cccnc21
active: HCT-15 colon -10.2% | HT29 colon -38.1% | PC-3 prostate 5.88% | UACC-62 melanoma -84% | LOX IMVI melanoma -85.8% | SK-MEL-28 melanoma -81.6%
inactive: SNB-19 CNS 59.9% | U251 CNS 20% | SK-MEL-5 melanoma 23.1%

CC1(c2cc3cc(Cl)ccc3oc2=O)NC(=O)c2c(/C=C/C(=O)OC3CC4CCC3(C)C4(C)C)cccc2N1 (stereo not drawn)
inactive: HCT-15 colon 66.4% | HT29 colon 60.9% | SNB-19 CNS 52.9% | U251 CNS 52.5% | PC-3 prostate 25.7% | SK-MEL-5 melanoma 61.2% | UACC-62 melanoma 62.6% | LOX IMVI melanoma 78.9% | SK-MEL-28 melanoma 75.4%

CCOC(=O)/C=C/c1cccc2c1C(=O)NC(C)(c1cc3cc(Cl)ccc3oc1=O)N2 (stereo not drawn)
inactive: HCT-15 colon 20.9% | HT29 colon 32.5% | SNB-19 CNS 33.8% | U251 CNS 33.9% | PC-3 prostate 17.4% | SK-MEL-5 melanoma 10.2% | UACC-62 melanoma 13.4% | LOX IMVI melanoma 22.2% | SK-MEL-28 melanoma 53.9%
